Laboratory results as given in PubChem BioAssay.
Results with a measured potency or affinity are listed apart. Activity calls are given as the source filed them.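 How the source made its calls: active means primary screen inhibitor hit that blocks the TRPC4 channel at some tested dose, yielding a dose curve; inactive means the rest.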

Biological target: Short transient receptor potential channel 4 (Mus musculus) (UniProt Q9QUQ5)
Experiment: mouse TRPC4 channel inhibitors, dose response, cell-based, HEK293 TRPC4/mu-opioid, Fluo-4 calcium (AID 434942)
Details: HEK293 TRPC4/mu-opioid cells, DAMGO-evoked Fluo-4 calcium ratio; series mostly up to 20 µM

Short transient receptor potential channel 4 (Mus musculus), sequence (Q9QUQ5 whole entry, looked up): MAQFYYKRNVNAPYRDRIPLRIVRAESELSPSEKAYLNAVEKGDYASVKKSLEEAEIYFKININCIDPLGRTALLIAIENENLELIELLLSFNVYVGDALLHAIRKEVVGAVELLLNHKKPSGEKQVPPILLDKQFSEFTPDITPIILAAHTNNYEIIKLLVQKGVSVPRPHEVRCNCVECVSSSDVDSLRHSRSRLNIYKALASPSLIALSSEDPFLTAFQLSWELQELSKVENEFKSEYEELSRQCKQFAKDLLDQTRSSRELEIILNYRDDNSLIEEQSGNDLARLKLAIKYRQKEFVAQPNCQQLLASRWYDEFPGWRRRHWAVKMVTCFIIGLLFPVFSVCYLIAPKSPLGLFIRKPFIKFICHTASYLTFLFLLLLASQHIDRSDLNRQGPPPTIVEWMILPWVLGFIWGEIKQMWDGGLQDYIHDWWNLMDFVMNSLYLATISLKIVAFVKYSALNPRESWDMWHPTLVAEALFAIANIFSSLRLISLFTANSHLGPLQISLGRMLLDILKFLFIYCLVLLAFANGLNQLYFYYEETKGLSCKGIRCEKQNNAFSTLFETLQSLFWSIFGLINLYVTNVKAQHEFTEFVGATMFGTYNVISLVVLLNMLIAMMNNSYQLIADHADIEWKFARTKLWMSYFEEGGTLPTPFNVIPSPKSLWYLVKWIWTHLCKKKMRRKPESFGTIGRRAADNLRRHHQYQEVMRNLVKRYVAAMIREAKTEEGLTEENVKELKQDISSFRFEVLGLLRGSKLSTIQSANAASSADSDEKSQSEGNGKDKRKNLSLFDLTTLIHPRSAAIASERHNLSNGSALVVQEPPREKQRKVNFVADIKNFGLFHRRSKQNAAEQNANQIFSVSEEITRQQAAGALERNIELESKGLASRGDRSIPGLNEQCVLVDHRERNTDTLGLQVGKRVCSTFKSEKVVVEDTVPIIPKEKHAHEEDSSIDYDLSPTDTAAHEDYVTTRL

outcome, inactive:
COc1cc(/C=C2\C(=N)N3N=C(S(C)(=O)=O)SC3=NC2=O)ccc1OC(=O)c1cccs1
c1ccc(CN2CCN(c3nc4ccccc4s3)CC2)cc1
COc1ccccc1N(C(=O)c1snc(C(N)=O)c1N)C(C(=O)NCc1ccccc1)c1ccc(O)cc1 (configuration not stated)
Cc1ccc(SC(CC(=O)c2ccc(C(C)(C)C)cc2)C(=O)O)cc1 (configuration not stated)
COc1ccc(C2CC(=O)c3cnc(N4CCN(Cc5ccccc5)CC4)nc3C2)cc1 (configuration not stated)
CC(=O)Nc1ccc(S(=O)(=O)N2CCN(CCCOc3cc(C)ccc3C)CC2)cc1
COc1cc(/C=C/C(=O)OCC(=O)Nc2c(C)n(C)n(-c3ccccc3)c2=O)ccc1OCC#N
Cc1cc2oc(C(=O)N(Cc3ccco3)C3CCS(=O)(=O)C3)cc(=O)c2cc1Cl (configuration not stated)
CCOCCCn1cnc2c(c1=O)c1nc3ccccc3nc1n2-c1ccc(C)cc1
O=C(c1ccccc1F)N1CCN(c2ccc([N+](=O)[O-])cc2-n2cccc2)CC1
CN(CC(=O)Nc1ccc(F)cc1)C(=O)COC(=O)c1ccccc1
O=C(NC1CC1)c1ccc2c(c1)N(Cc1ccc(Cl)cc1)CCS2
O=C(Nc1ccc2c(c1)OCO2)c1cnn2cccnc12
CCc1nc2ccccc2n1Cc1ccccc1F
CN(Cc1ccco1)C(=O)Cn1ncc2c([nH]c3ccccc32)c1=O
CN1CCN(NC(=O)Nc2cc(Cl)cc(Cl)c2)CC1
Cc1ccc2nc(C(=O)N3CCc4c([nH]c5ccccc45)C3c3ccccn3)cn2c1 (configuration not stated)
